Laboratory results from PubChem BioAssay (NCI).
About 83,000 compounds went through this panel and 20% of them were active in at least one assay; those are over-represented in the sample as a whole.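 Single-concentration screen, 48 h exposure, 96-well plates. Endpoint: percent growth. Below 10 = active.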 A number with no mark means an inactive call. The source made the active and inactive calls.

What was measured:
Experiment in all cases: NCI-60 one-dose screen, 48 h (100 = growth as untreated, 0 = no growth, -100 = all killed)
Settings in all cases: 10 µM unless noted
[1] = system: MOLT-4 leukemia
[2] = system: SR leukemia
[3] = system: RPMI-8226 leukemia
[4] = system: OVCAR-8 ovarian
[5] = system: OVCAR-5 ovarian
[6] = system: OVCAR-4 ovarian
[7] = system: SK-OV-3 ovarian
[8] = system: IGROV1 ovarian
[9] = system: OVCAR-3 ovarian
[10] = system: HS 578T breast
[11] = system: NCI/ADR-RES ovarian
[12] = system: T-47D breast
[13] = system: BT-549 breast
[14] = system: MDA-MB-435 melanoma
[15] = system: SW-620 colon
[16] = system: HCT-116 colon
[17] = system: HCC-2998 colon
[18] = system: KM12 colon
[19] = system: MCF7 breast

SMILES | growth [1] | growth [2] | growth [3] | growth [4] | growth [5] | growth [6] | growth [7] | growth [8] | growth [9] | growth [10] | growth [11] | growth [12] | growth [13] | growth [14] | growth [15] | growth [16] | growth [17] | growth [18] | growth [19]
CC(=O)O[C@H]1C(=O)[C@@]2(C)[C@H]([C@H](OC(=O)c3ccccc3)[C@]3(O)C[C@H](OC(=O)[C@H](OC(=O)OC[C@@H]4COC(C)(C)O4)[C@@H](NC(=O)c4ccccc4)c4ccccc4)C(C)=C1C3(C)C)[C@]1(OC(C)=O)CO[C@@H]1C[C@@H]2O | 14.7% | 25.5% | 5.35% (active) | 16.5% | 6.96% (active) | 64.4% | 12.9% | 16.6% | 8.13% (active) | 2.33% (active) | 80.9% | 25.5% | 12.5% | -77.7% (active) | 26.5% | 5.09% (active) | -4.98% (active) | 10.7% | –
NC(=O)C(Br)c1ccccc1 (stereo not given) | 74.2% | 46.1% | 96.6% | 90.8% | 114% | 89.6% | 117% | 80.3% | 91.9% | 103% | 105% | 95.3% | 77.6% | 94.1% | 117% | 82.8% | 96.4% | 96.9% | –
CCCCCCCCCCCCCCCCCC1OC[C@H](COC(=O)O[C@@H](C(=O)O[C@H]2C[C@@]3(O)[C@@H](OC(=O)c4ccccc4)[C@@H]4[C@]5(OC(C)=O)CO[C@@H]5C[C@H](O)[C@@]4(C)C(=O)[C@H](OC(C)=O)C(=C2C)C3(C)C)[C@@H](NC(=O)c2ccccc2)c2ccccc2)O1 (stereo not given in full) | 55.1% | 44.9% | 17.5% | 61.5% | 41.5% | 75.5% | 62.8% | 42.9% | 31.9% | 60.7% | 103% | 50.4% | 53.8% | -29.7% (active) | 46.9% | 17.8% | 54.1% | 26.4% | –
O=C(CC1(O)C(=O)Nc2ccc(Cl)cc21)c1ccc(C(=O)NCC2CCC3(CC2)OOC2(CCCCC2)OO3)cc1 (stereo not given) | -39.9% (active) | -48.2% (active) | -42.4% (active) | 3.83% (active) | 47.4% | 14.4% | 57.2% | -18.6% (active) | -76.8% (active) | 16.1% | 58.3% | -24.7% (active) | 48.8% | 8.39% (active) | -49% (active) | 41.6% | – | 9.65% (active) | 37.4%
O=C1C2CCC1C(N1CCCC1)CC2 (stereo not given) | 98% | 100% | 98.7% | 96.3% | 101% | 106% | 106% | 96% | 106% | 102% | 102% | 106% | 98% | 96.8% | 99.5% | 102% | – | 101% | 94.7%
O=[N+]([O-])c1cnc[nH]1 | 114% | 117% | 107% | 109% | 108% | 114% | 110% | 127% | 112% | 106% | 104% | 117% | 112% | 105% | 104% | 106% | – | 107% | 94.8%
COc1ccc(/C(C)=C(\c2ccc(OCCN3CCOCC3)cc2)c2ccc(OC(=O)Cc3ccccc3)cc2)cc1 | 104% | 112% | 84.6% | 100% | 104% | 106% | 97.6% | 113% | 101% | 110% | 102% | 65.4% | 108% | 107% | 111% | 104% | – | 103% | 71.7%
CCCCCSC1C2C(=O)C(Br)=CC13CCNc1c(O)c4c5c(c13)=[N+]2CCC=5C=N4 (stereo not given) | -45.5% (active) | -14.1% (active) | -17% (active) | -30.2% (active) | -55.2% (active) | -88.6% (active) | -2.42% (active) | -64.6% (active) | -79.5% (active) | 4.01% (active) | 29.1% | -48.2% (active) | 36.1% | -81.1% (active) | -54.5% (active) | -92.3% (active) | -68.4% (active) | 2.34% (active) | –
N#CC1C(C#N)C2CCC1C1C2N1c1ccccc1 (stereo not given) | 91.2% | 91.5% | 95.8% | 114% | 92.4% | 106% | 100% | 85.1% | 107% | 112% | 111% | 108% | 98.1% | 107% | 100% | 95.1% | – | 102% | 101%
COC1CC2c3ccccc3C1C(C)=[N+]2C (stereo not given) | 101% | 105% | 75.3% | 96.6% | 93.8% | 83.7% | 105% | 92.5% | 102% | 105% | 78.7% | 107% | 87.4% | 100% | 104% | 103% | – | 104% | 97.3%
COC(=O)[C@H](Cc1ccccc1)NC(=O)c1csc([C@@H](C[C@H](C(C)C)N(C)C(=O)[C@@H](NC(=O)[C@H]2CCCCN2C)C2CC2)OC(C)=O)n1 | 10.1% | 6.23% (active) | 10.3% | 17% | 32.3% | 49.7% | 4.51% (active) | 29.1% | -21.4% (active) | 6.85% (active) | 15.9% | 28.3% | 2.98% (active) | -44.4% (active) | 22.8% | -16.9% (active) | 16.1% | 2.87% (active) | –
C=C1C[C@](OC)([C@H](O)C(=O)N[C@@H](OC)[C@@H]2C[C@@H](O)C(C)(C)[C@@H](C[C@@H](COC)OC)O2)O[C@H](C)[C@@H]1C | -51.7% (active) | -39.2% (active) | -72.5% (active) | -20.8% (active) | -29.8% (active) | -38.4% (active) | -9.43% (active) | -66.8% (active) | -43.9% (active) | -46.2% (active) | -42.3% (active) | -7.29% (active) | -59.9% (active) | -83.3% (active) | -64.3% (active) | -16.7% (active) | – | -41.8% (active) | -52.6% (active)
CC[C@H](C)[C@H](NC(=O)[C@H]1CCCCN1C)C(=O)N(C)[C@H](C[C@@H](OC(C)=O)c1nc(C(=O)NC23CC(C(=O)OC)(C2)C3)cs1)C(C)C | 6.06% (active) | 0.833% (active) | 25.6% | 18.6% | 53.7% | 42.7% | 24.4% | 32% | -18.6% (active) | 27.5% | 10% | 64.4% | -39.2% (active) | -14.1% (active) | 39.4% | 5.83% (active) | – | 0.539% (active) | 12.1%
CC1(C)C(C(=O)c2cn(CCCCF)c3ccccc23)C1(C)C | 77.8% | 77.9% | 81.5% | 82% | 103% | 107% | 102% | 114% | 105% | 88.5% | 98.1% | 78.6% | 100% | 108% | 99.1% | 90.4% | – | 102% | 89%
CC12CCC=CC1CCC1C2CCC2(C)C(c3ccc(=O)oc3)CCC12O (stereo not given) | -16.7% (active) | -4.41% (active) | -14.1% (active) | -51.4% (active) | -80.4% (active) | -52.8% (active) | -11% (active) | -12.3% (active) | -74.5% (active) | -14.8% (active) | -51.5% (active) | -13.6% (active) | -65.2% (active) | -95.2% (active) | -36.7% (active) | -64.2% (active) | – | -55.7% (active) | -30.6% (active)
